Laboratory results as given in PubChem BioAssay (Tox21).
Results filed as inconclusive are left out. Active and inactive are the calls of the source. Unless noted, the call rests on the fitted dose curve; in most records, active means well fitted curve in the direction sought with a large enough effect in the repeat runs; inconclusive means weak or mixed curves; inactive means no such curve, though single readings can be large; an effect the other way counts as inactive or inconclusive.

Legend:
[1] = qHTS assay to identify small molecule agonists of the constitutive androstane receptor (CAR) signaling pathway - cell viability counter screen (AID 1224836); further: nearly all actives have a fitted effect of over 45% in size; further: potency means the concentration at half of the fitted maximal effect
In short: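 Viability read-out: CellTiter-Fluor fluorescence after 23 h compound exposure at 37 C/5% CO2 in double-stable HepG2-CYP2B6-hCAR cells, with PK11195 present at 0.75 uM final; compounds tested in 15-point titration.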

[2] = qHTS assay to identify small molecule antagonists of the constitutive androstane receptor (CAR) signaling pathway - cell viability counter screen (AID 1224837); further: nearly all actives have a fitted effect of over 45% in size; further: potency means the concentration at half of the fitted maximal effect
In short: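 In quantitative HTS format, compounds at 15 concentrations were applied to HepG2 cells double-transfected with hCAR and CYP2B6-2.2kb under 50 nM CITCO stimulation; live-cell protease activity was read after 23 hr via CellTiter-Fluor.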

[3] = biological target: Nuclear receptor subfamily 1 group I member 3 (Homo sapiens) (UniProt Q14994); test: qHTS assay to identify small molecule antagonists of the constitutive androstane receptor (CAR) signaling pathway (AID 1224838); further: nearly all actives have a fitted effect of over 40% in size; further: potency means the concentration at half of the fitted maximal effect
Chain of Nuclear receptor subfamily 1 group I member 3 (Homo sapiens) (Q14994 whole entry, looked up): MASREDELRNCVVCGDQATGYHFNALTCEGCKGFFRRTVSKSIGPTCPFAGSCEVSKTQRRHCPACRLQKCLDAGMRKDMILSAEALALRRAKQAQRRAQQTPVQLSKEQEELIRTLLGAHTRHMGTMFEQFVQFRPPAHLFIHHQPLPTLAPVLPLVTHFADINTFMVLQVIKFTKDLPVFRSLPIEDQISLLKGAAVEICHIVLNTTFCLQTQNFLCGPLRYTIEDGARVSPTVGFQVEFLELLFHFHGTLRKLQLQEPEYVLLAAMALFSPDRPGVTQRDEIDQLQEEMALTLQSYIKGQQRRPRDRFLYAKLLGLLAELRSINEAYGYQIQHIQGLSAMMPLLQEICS
In short: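 CITCO-stimulated (50 nM final) HepG2 cells stably transfected with hCAR and CYP2B6-2.2kb luciferase were exposed to compounds at 15 concentrations for 24 h at 37 C/5% CO2. A luciferase reagent was added and luminescence recorded after 30 min.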

[4] = biological target: Nuclear receptor subfamily 1 group I member 3 (Homo sapiens) (UniProt Q14994); test: qHTS assay to identify small molecule agonists of the constitutive androstane receptor (CAR) signaling pathway (AID 1224839); further: nearly all actives have a fitted effect of over 15% in size; further: potency means the concentration at half of the fitted maximal effect
In short: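 Luminescence read-out (ONE-Glo, 30 min, room temperature) from double-stable HepG2-CYP2B6-hCAR cells exposed 24 h to 15-point compound series in presence of 0.75 uM PK11195 final.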

[5] = qHTS assay to identify small molecule antagonists of the estrogen related receptor signaling pathway with the pleiotropic PPARgamma coactivator (PGC) from Tox21 10K library - cell viability counter screen (AID 1224840; active means well fitted cell-killing curve with a large enough effect in the repeat runs, not every such curve was filed as active; further: nearly all actives have a fitted effect of over 40% in size)
In short: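 Viability counter screen, PGC/ERR cells: 17.5 h compound exposure at 37 C, CellTiter-Fluor fluorescence endpoint.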

[6] = biological target: Thyrotropin receptor (Homo sapiens) (UniProt P16473); test: qHTS assay to identify small molecule agonists of the thyroid stimulating hormone receptor (TSHR) signaling pathway (AID 1224843; calls by dose curve; further: nearly all actives have a fitted effect of over 45% in size)
Chain of Thyrotropin receptor (Homo sapiens) (P16473 whole entry, looked up): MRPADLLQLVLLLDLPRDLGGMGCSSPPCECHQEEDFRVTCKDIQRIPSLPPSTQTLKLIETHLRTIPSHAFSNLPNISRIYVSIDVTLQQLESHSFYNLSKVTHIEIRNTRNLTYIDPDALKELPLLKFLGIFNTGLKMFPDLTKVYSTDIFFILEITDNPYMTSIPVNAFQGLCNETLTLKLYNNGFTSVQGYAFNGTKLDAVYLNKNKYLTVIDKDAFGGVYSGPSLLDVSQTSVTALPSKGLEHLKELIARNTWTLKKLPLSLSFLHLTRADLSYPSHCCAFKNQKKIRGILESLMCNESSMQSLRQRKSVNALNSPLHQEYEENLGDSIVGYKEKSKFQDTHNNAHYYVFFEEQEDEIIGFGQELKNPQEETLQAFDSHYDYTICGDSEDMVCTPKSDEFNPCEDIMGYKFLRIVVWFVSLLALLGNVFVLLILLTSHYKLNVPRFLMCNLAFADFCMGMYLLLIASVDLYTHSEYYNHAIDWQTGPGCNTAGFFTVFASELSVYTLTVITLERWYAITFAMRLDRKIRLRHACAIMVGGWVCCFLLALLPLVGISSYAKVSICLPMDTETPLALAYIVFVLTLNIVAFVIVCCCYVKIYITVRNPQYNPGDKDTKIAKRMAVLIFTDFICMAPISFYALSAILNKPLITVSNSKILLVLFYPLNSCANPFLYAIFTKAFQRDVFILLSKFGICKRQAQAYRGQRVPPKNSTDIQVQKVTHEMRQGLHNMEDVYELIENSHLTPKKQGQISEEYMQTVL
In short: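 Agonist activity read as cAMP rise via d2/cryptate HTRF competition, 1 h room-temperature detection, in HEK293 cells expressing TSHR. Fifteen-point titrations, each run in triplicate, with a 30 min room-temperature incubation beforehand.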

[7] = qHTS assay to identify small molecule agonists of the hypoxia (HIF-1) signaling pathway - cell viability counter screen (AID 1224844; calls by dose curve; further: nearly all actives have a fitted effect of over 50% in size; further: potency means the concentration at half of the fitted maximal effect)
In short: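 Same wells as the HIF-1 reporter screen; ME-180 cells carrying HRE-bla, 17 hr treatment at 37C; CellTiter-Glo luminescence read after 30 min at room temperature.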

[8] = biological target: Luciferin 4-monooxygenase (Photinus pyralis) (UniProt P08659); test: qHTS assay to identify small molecule inhibitors of firefly luciferase (AID 1224835); further: series mostly up to about 120 µM; nearly all actives have a fitted effect of over 25% in size
Chain of Luciferin 4-monooxygenase (Photinus pyralis) (P08659 whole entry, looked up): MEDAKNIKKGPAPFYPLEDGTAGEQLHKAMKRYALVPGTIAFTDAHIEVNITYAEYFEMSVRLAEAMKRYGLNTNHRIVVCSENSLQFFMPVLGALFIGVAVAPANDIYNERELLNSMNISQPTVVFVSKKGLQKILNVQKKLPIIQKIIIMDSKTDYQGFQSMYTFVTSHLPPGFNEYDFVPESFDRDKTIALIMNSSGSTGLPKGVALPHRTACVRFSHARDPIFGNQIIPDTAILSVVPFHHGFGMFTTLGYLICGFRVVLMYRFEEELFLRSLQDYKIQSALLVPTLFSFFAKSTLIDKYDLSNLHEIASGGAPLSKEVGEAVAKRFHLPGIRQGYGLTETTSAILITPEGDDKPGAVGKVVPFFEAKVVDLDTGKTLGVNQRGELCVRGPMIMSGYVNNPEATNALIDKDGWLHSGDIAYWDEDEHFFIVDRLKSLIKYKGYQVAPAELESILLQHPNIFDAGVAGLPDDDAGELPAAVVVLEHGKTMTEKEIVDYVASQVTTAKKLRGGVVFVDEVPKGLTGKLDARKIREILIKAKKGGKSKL
In short: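 Inhibition of purified Photinus luciferase is measured by luminescence. Substrate levels (D-luciferin, ATP) sit at their KM values. Each compound is tested in a concentration series.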

[9] = qHTS assay to identify small molecule agonists of the estrogen related receptor signaling pathway with the pleiotropic PPARgamma coactivator (PGC) from Tox21 10K library (AID 1224842); further: nearly all actives have a fitted effect of over 15% in size
In short: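 Luminescence from One-Glo (30 min, room temperature) measured after PGC/ERR cells had 18 h at 37 C with pinned compound (23 nL in DMSO). Cells had been seeded at 2,000 per well and pre-incubated 6 h.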

[10] = qHTS assay to identify small molecule antagonists of the estrogen related receptor signaling pathway with the pleiotropic PPARgamma coactivator (PGC) from Tox21 10K library (AID 1224841; call rule not given here; further: actives are mostly falling curves and most rising ones were filed inactive; nearly all actives have a fitted effect of over 50% in size; further: potency means the concentration at half of the fitted maximal effect)
In short: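 In the PGC/ERR line, DMSO solutions of test chemicals are pin-delivered to 2,000 cells/well six hours after dispensing. Following eighteen hours' incubation, One-Glo reagent is added and luminescence recorded.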

Measured: Potency

CCCCCCCCCBr
inactive: [1] | [2] | [3] | [4] | [5] | [6] | [7]

Oc1ccc(C2(c3ccc(O)cc3)CCCCC2)cc1
inactive: [8]
active: [7] 52.1 µM

O=c1oc2ccccc2c(O)c1Cc1c(O)c2ccccc2oc1=O
inactive: [1] | [2] | [3] | [5] | [9] | [7]

COP(=S)(OC)Oc1cc(Cl)c(Br)cc1Cl
active: [4] 54.5 µM
inactive: [1] | [2] | [3] | [5] | [6] | [7]

CC(C)[C@H](C(=O)OC(C#N)c1cccc(Oc2ccccc2)c1)c1ccc(OC(F)F)cc1 (some centres not stated)
inactive: [1] | [2] | [3] | [4] | [5] | [9] | [6] | [7]

C=CCOC(N)=O
inactive: [1] | [2] | [4] | [5] | [10] | [9] | [7]

CCN
inactive: [1] | [2] | [3] | [4] | [5] | [6] | [7]

N#Cc1ccc(O)cc1
inactive: [1] | [2] | [3] | [4] | [5] | [7]

Clc1ccc(Oc2ccccc2)cc1
inactive: [1] | [2] | [4] | [5] | [7]

CCOP(=S)(OCC)OC(Cl)C(Cl)(Cl)Cl (configuration not stated)
inactive: [1] | [2] | [3] | [5] | [10] | [9] | [6] | [7]

CC(Cl)CN(C)C (configuration not stated)
inactive: [1] | [2] | [3] | [4] | [5]

ClC(Cl)=C(Cl)Cl
inactive: [1] | [2] | [3] | [4] | [5] | [7]

Nc1ccc(Sc2ccc(N)cc2)cc1
inactive: [1] | [2] | [3] | [5] | [9] | [6] | [7]
active: [4] 34.4 µM

CC1(C)C(/C=C(\Cl)C(F)(F)F)C1C(=O)OC(C#N)c1cccc(Oc2ccccc2)c1 (configuration not stated)
inactive: [1] | [2] | [4] | [5] | [6] | [7]

CC1CCC(C(C)C)C(OC(=O)c2ccccc2N)C1 (configuration not stated)
active: [7] 38.4 µM
inactive: [1] | [2] | [3] | [9] | [6]

[Cl][Sb]([Cl])[Cl]
inactive: [1] | [2] | [3] | [4] | [6]

CCCCOCN(C(=O)CCl)c1c(CC)cccc1CC
inactive: [1] | [2] | [5] | [9] | [6]
active: [4] 27.3 µM | [10] 12.2 µM

CS(=O)(=O)c1ccc(C(=O)C2C(=O)CCCC2=O)c([N+](=O)[O-])c1
inactive: [1] | [2] | [3] | [4] | [5] | [9]
active: [10] 31.2 µM

c1ccc(OCC2CO2)cc1 (configuration not stated)
inactive: [1] | [2] | [3] | [4] | [5] | [6] | [7]

NC(=O)CCl
inactive: [1] | [2] | [3] | [4] | [5] | [6] | [7]

Cc1ccc(C(=O)Cl)cc1
inactive: [1] | [2] | [3] | [4] | [5] | [10] | [9] | [6] | [7]

Oc1ccc(C(=C(Cl)Cl)c2ccc(O)cc2)cc1
active: [4] 48.5 µM
inactive: [1] | [2] | [3] | [9]

CN(C)[C@@H]1C(=O)C(C(N)=O)=C(O)[C@@]2(O)C(=O)C3=C(O)c4c(O)ccc(Cl)c4[C@@](C)(O)[C@H]3C[C@@H]12
inactive: [8] | [5] | [6] | [7]

COc1cccc2c1C(=O)c1c(O)c3c(c(O)c1C2=O)C[C@@](O)(C(=O)CO)CC3OC1CC(N2CCOC(OC)C2)C(O)C(C)O1 (some centres not stated)
active: [1] 0.119 µM | [2] 0.106 µM | [3] 0.0298 µM | [10] 0.266 µM
inactive: [4] | [5] | [9] | [6]

Cc1ccc(CCl)cc1
inactive: [1] | [2] | [3] | [4] | [5] | [10] | [9] | [6] | [7]
